This is a sample that favours compounds with a hit; in the whole collection about 5.2% have one here.
TrxR1 substrate = substrates of rat thioredoxin reductase 1 | purified TrxR1 substrate turnover, NADPH consumption readout | AID 588456 | Potency, µM (top dose mostly 114 µM) | 390,000 tested, 0.01% active; note: nearly all actives have a fitted effect of over 50% in size
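Rat TrxR1, dispensed at 90 nM, was prereduced with 400 uM NADPH (final) for 5 min at ~22 deg C, then incubated with compound 15 min before 400 uM selenite. A first-read NADPH fluorescence drop versus no-compound background flagged substrates.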
mIDH1 inhibitor = inhibitors of human mutant IDH1 R132H | IDH1-R132H enzyme, NADPH consumption, diaphorase/resazurin fluorescence | 390,000 tested, 0.093% active | O75874 | Potency, µM (top dose mostly 76.6 µM), actives largely listed as inhibitors; note: nearly all actives have a fitted effect of over 65% in size
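IDH1-R132H (0.5 ug/mL) preincubated 30 min with compound, then NADPH (0.016 mM) and alpha-KG (2 mM) added; 80 min at RT, pH 7.5. Remaining NADPH coupled via diaphorase/resazurin to fluorescence (540/590 nm); concentration-response curves normalized to no-enzyme control.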
rTrxR1 inhibitor = rat TrxR1 inhibition; recombinant rTrxR1, NADPH fluorescence consumption, selenite substrate; 390,000 tested, 1% active; O89049; Potency, µM (series often up to 114 µM), usual class: inhibitors; note: nearly all actives have a fitted effect of over 65% in size
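Rat TrxR1 (90 nM in the dispensed reagent) was pre-reduced with 400 uM NADPH for 5 min at room temperature, then incubated with compound for 15 min. After 400 uM selenite was added, NADPH fluorescence (Ex 340/Em 450 nm) was followed for 8 min.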
Sfp inh = blocks B. subtilis Sfp PPTase activity | Q9F4F7 | Biochemical Sfp PPTase activity, qHTS | Potency, µM, actives largely listed as inhibitors | 310,000 tested, 3.5% active;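 note: the enzyme is Sfp with the accession as filed and its product quenches rhodamine fluorescence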
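Fluorescence-quenching assay: 15 nM Sfp-PPTase preincubated 15 min at room temperature with compound, then 5 uM rhodamine-CoA and 12.5 uM BHQ-2-labelled YbbR peptide added. Fluorescence (ex 525/em 598 nm) read at start and after 30 min; difference gives rate.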
PLK1 PBD inh = inhibitors of human PLK1 polo-box domain binding. Plk1 PBD binding of FITC phosphopeptide, fluorescence polarization. Potency, µM, hits mostly inhibitors. P53350. 360,000 tested, 2.8% active. AID 720504; note: series mostly up to about 57 µM; nearly all actives have a fitted effect of over 65% in size
VDR inh = blocks the human vitamin D receptor; AID 504847; VDR-SRC2-3 peptide fluorescence polarization, 2 h; P11473; Potency, µM, usual class: inhibitors; 400,000 tested, 0.93% active
Target sequence (P11473 whole entry, looked up): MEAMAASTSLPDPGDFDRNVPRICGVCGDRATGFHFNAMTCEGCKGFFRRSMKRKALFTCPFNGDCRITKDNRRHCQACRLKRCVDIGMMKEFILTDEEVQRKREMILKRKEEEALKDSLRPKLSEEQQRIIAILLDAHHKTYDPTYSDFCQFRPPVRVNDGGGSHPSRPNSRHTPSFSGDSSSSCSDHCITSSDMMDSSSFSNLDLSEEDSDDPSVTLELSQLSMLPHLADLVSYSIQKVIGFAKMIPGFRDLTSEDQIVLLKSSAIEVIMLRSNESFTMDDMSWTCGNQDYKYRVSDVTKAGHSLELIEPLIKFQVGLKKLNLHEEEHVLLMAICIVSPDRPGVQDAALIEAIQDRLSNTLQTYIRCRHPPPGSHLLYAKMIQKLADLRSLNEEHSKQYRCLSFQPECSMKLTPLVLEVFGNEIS
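Reagent solutions, kept cold and dark, are dispensed first; compounds are then pinned in at 23 nl, plates briefly spun, and incubated 2 h at ambient temperature. Inhibition of VDR–SRC2-3 peptide binding is read by fluorescence polarization.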
Large screens that a line does not name were inactive. Calls come from the whole dose curve; as a rule, active = well fitted curve in the direction sought with a large enough effect; inconclusive = small, poorly fitted or top-dose-only effect, or another doubt; inactive = no such curve, though single readings can be large; an effect the other way counts as inactive or inconclusive.

COc1ccc2nc(Sc3c([N+](=O)[O-])nc(C)n3Cc3ccccc3)[nH]c2c1	rTrxR1 inhibitor 7.1µM
CCc1ccc(-c2c(C)sc(NC(C)=O)c2C(N)=O)cc1	Sfp inh 50.1µM, PLK1 PBD inh 26.7µM
CCOc1nc2cccc(C(=O)OC(C)OC(=O)OC3CCCCC3)c2n1Cc1ccc(-c2ccccc2-c2nn[nH]n2)cc1 (stereo not drawn)	VDR inh 45µM (no result: TrxR1 substrate, mIDH1 inhibitor, rTrxR1 inhibitor, PLK1 PBD inh)
O=C1c2ccc(Oc3cccc([N+](=O)[O-])c3)cc2C(=O)N1c1ccccn1	PLK1 PBD inh 11µM, VDR inh inconclusive
OC(c1ccc(-c2ccccc2)cc1)c1ncc(-c2cccc(F)c2)[nH]1 (stereo not drawn)	none (no result: TrxR1 substrate, mIDH1 inhibitor, rTrxR1 inhibitor, Sfp inh, VDR inh)
COc1ccc(-c2c([C@H]3[C@@H]4C=CCC[C@@]4(C)C(=O)N3Cc3ccccc3)ccc3ccccc23)cc1OC	none
O=C(/C=C/c1ccco1)NC(=S)Nc1ccc(N2CCCC2)cc1	rTrxR1 inhibitor 50.1µM
CC1(C)Cc2c(sc(N)c2C#N)C(C)(C)N1	Sfp inh 18µM, PLK1 PBD inh inconclusive
Cc1cc(NS(=O)(=O)c2ccc(NC(=O)/C=C/c3ccccc3)cc2)nc(C)n1	none (no result: Sfp inh)
CCOc1cccc2sc(N(CCCN(C)C)C(=O)c3ccc(S(=O)(=O)N(C)Cc4ccccc4)cc3)nc12	Sfp inh 56.2µM
O=C(c1cc(-c2ccco2)nc2ccccc12)N1CCN(Cc2ccccc2)CC1	rTrxR1 inhibitor 40µM (no result: Sfp inh)
CN1CCN(CCCCOc2ccccc2C=O)CC1	Sfp inh 25µM
CCOc1ccc(C(=O)/C=C/c2cn(CC(O)CN3CCc4ccccc43)c3ccccc23)cc1 (stereo not drawn)	none (no result: Sfp inh, PLK1 PBD inh)
CCCc1nnc(NC(=O)c2nc(SCC)ncc2Cl)s1	none (no result: Sfp inh, PLK1 PBD inh)
CC/C(=C/c1ccccc1OC)c1cc(-c2ccccc2)cc2oc3ccccc3c12	none (no result: mIDH1 inhibitor, Sfp inh, PLK1 PBD inh, VDR inh)
Cc1ccc(C(C)C)c(OCc2nn(CC(=O)c3ccc(Cl)cc3)c3[n+]2CCCCC3)c1	Sfp inh 32µM
COc1ccc2[nH]c(C)c(-c3csc(N)n3)c2c1	none
CCOC(=O)c1ccc(N2C(=O)c3n[nH]c(-c4ccco4)c3C2c2cccc(F)c2)cc1 (stereo not drawn)	none (no result: Sfp inh, PLK1 PBD inh)
COC(=O)c1ccc(C(NC(=O)OCc2ccccc2)/C(=C/[C@@H](C)C(=O)N(C)C)c2cccnc2)cc1 (stereo partly drawn)	none (no result: TrxR1 substrate, mIDH1 inhibitor, rTrxR1 inhibitor, PLK1 PBD inh, VDR inh)
O=C(CCl)NC1CCCc2ccccc21 (stereo not drawn)	PLK1 PBD inh 27µM
CCOC(=O)c1ccc(COC(=O)c2ccc3c(c2)-c2ccccc2C3=O)cc1	VDR inh inconclusive
NS(=O)(=O)c1ccc(-c2ccc(C=C3C(=O)c4ccccc4C3=O)o2)cc1	none
O=C(CCCc1nc2ccccc2s1)N1CCN(c2ccccc2)CC1	Sfp inh 44.7µM, PLK1 PBD inh inconclusive
CCCCN(c1nc2ccccc2nc1Cl)S(=O)(=O)c1ccc(C)cc1	none
CCCn1c(/C=C/c2ccco2)nc2ccccc21	rTrxR1 inhibitor 50µM, Sfp inh 35µM
Cc1oc(-c2ccccc2)cc1C(=O)Nc1ccc2ccccc2c1	Sfp inh 89µM
CN(C)c1ccc(-c2csc(C(O)c3ccc(F)c(F)c3)n2)cc1 (stereo not drawn)	none (no result: TrxR1 substrate, mIDH1 inhibitor, rTrxR1 inhibitor, Sfp inh, VDR inh)
Cc1cc(C)c2c(=O)[nH]c(SCC(=O)c3ccc(C)c(C)c3)nc2n1	Sfp inh 56µM
COc1ccccc1NC(=O)COn1nnc2ccc(S(=O)(=O)N3CCOCC3)cc21	PLK1 PBD inh 18.9µM
CCN1CCN(c2nc3c(c(=O)[nH]c(=O)n3C)n2Cc2cccc(C)c2)CC1	none (no result: TrxR1 substrate, rTrxR1 inhibitor, Sfp inh, VDR inh)
CC(N)(C(=O)O)c1ccc(C(=O)O)cc1 (stereo not drawn)	Sfp inh 56µM (no result: mIDH1 inhibitor, PLK1 PBD inh)
COC(=O)c1c(NC(=O)CCC(=O)O)sc(Cc2ccccc2)c1C	PLK1 PBD inh inconclusive
COC(=O)c1c(C)[nH]c(O)c1C=Nc1ccc(C#N)cc1	rTrxR1 inhibitor inconclusive, Sfp inh 45µM
COc1cc2nc(C3CCC3)n(NC(=O)COc3ccccc3)c(=O)c2cc1OC	PLK1 PBD inh 27µM, VDR inh inconclusive
Cc1nnsc1Sc1ccccc1	PLK1 PBD inh 12µM
CN1CCN(C(=O)c2ccccc2NC(=O)c2ccccc2Br)CC1	none
Clc1cc(Cl)c(OCC#CI)cc1Cl	Sfp inh 79µM, VDR inh 2.8µM (no result: TrxR1 substrate, mIDH1 inhibitor, rTrxR1 inhibitor, PLK1 PBD inh)
CCOC(=O)c1c(O)c(O)c(C(=O)OCC)n1-c1ccccc1	Sfp inh 31.6µM
COc1ccc(CCCC(=O)Nc2ccc(F)cc2)cc1	PLK1 PBD inh 21µM
CCOCCCNC(=O)CNC(=S)N(Cc1ccc(C)cc1)Cc1ccco1	Sfp inh 40µM
CCC(C(=O)NCCC1=CCCCC1)n1nc(C)c2c(C)n(-c3ccccc3)nc2c1=O (stereo not drawn)	PLK1 PBD inh 26.7µM, VDR inh inconclusive
CCc1ccc(S(=O)(=O)c2nnn3c2nc(Nc2ccc(C)c(Cl)c2)c2sccc23)cc1	none (no result: Sfp inh, PLK1 PBD inh)
CCc1ccc2[nH]c(=O)c(CN(Cc3ccco3)C(=S)NCC3CCCO3)cc2c1 (stereo not drawn)	none
NC(=O)c1ccc(NC(=S)NCc2ccco2)cc1	rTrxR1 inhibitor inconclusive
O=C(NCC1CCCO1)C(C(=O)c1ccccc1)n1ccccc1=O (stereo not drawn)	none
CC1CC(=O)c2c(cc3c(-c4c(O)cc(O)c5c(O)c6c(cc45)OC(C)CC6=O)c(O)cc(O)c3c2O)O1 (stereo not drawn)	PLK1 PBD inh 27µM, VDR inh inconclusive
C=CCN1C(=O)c2ccc(C(=O)N(C)Cc3ccc(C)o3)cc2C1=O	rTrxR1 inhibitor inconclusive (no result: Sfp inh)
Cc1ccc(/C=N/NC(=O)c2ccc(-c3ccccc3)cc2)o1	none
CC(CC(=O)NCCc1ccc(F)cc1)c1ccccc1 (stereo not drawn)	none
CCN(Cc1cnn(C)c1)C(=O)c1ccc2nc(Cc3cccc(Cl)c3)oc2c1	none
COc1ccc(CCNC(=O)CNCC2CCCO2)cc1OC (stereo not drawn)	Sfp inh 63.1µM
CC(C)(C)OC(=O)C1=NOC2(C=CC(=O)C=C2)C1	VDR inh 28.2µM (no result: TrxR1 substrate, mIDH1 inhibitor, rTrxR1 inhibitor, PLK1 PBD inh)
C=CCOc1ccc(/C=C(\C#N)C(=O)Nc2ccccn2)cc1	none
CCOC(=O)c1ccc(N2C(=O)c3n[nH]c(-c4ccco4)c3C2c2ccccc2OC)cc1 (stereo not drawn)	none (no result: Sfp inh, PLK1 PBD inh)
CN(C)c1ccc(/C=C/c2ccnc3c(O)cccc23)cc1	none (no result: mIDH1 inhibitor, Sfp inh, PLK1 PBD inh, VDR inh)
C[C@H](O)[C@H](O)[C@H]1CNc2nc(N)[nH]c(=O)c2N1	PLK1 PBD inh 27µM, VDR inh 79µM (no result: Sfp inh)
COC(=O)c1sc(NC(=O)c2ccc(Cn3cc(Cl)cn3)o2)c(C#N)c1C	rTrxR1 inhibitor inconclusive, Sfp inh 16µM, PLK1 PBD inh 3µM, VDR inh inconclusive
